Compounds with a hit are over-represented: about 1.1% of the library has one in this group of screens.
HMGR II inh = blocks class II HMG-CoA reductase of Enterococcus faecalis | inhibition, % at 10 µM | hit rate 0.41% among 190,000 | purified E. faecalis HMGR, NADPH absorbance 340 nm kinetic;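 active means inhibition above a set limit, the median over all tested compounds plus 3 SD, cut at about 9.5% in these data; inconclusive means no clear call, values can overlap the other calls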;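 further: enzyme runs in reverse so mevalonate oxidation gives rising NADPH absorbance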
HSV augment = HSV replication enhancement | maximum fold increase | HSV replication augmentation in cells, fold increase | AID 1956 | hit rate 0.005% among 220,000; in the data active means maximum fold increase above about 1.5; inconclusive means no clear call, values can overlap the other calls; tested in PC3 cells
Insulin prom up = MIN6 insulin promoter up-regulation; MIN6 insulin promoter-GFP reporter, high-content imaging; active compounds read high; z-score at 5 µM; hit rate 0.3% among 190,000;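 active means z-score above 3 at 5 µM with at least 500 cells counted in the well; inconclusive means wells under 500 cells, flagged as cytotoxic or low count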
INS promoter inh = TRM-6 insulin promoter activity inhibition; TRM-6 cells (human fetal islet line), insulin promoter-eGFP reporter, imaging; reporter expression induced with tamoxifen; inhibition, % at 2 µM; hit rate 0.9% among 130,000;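 active means inhibition above the mean plus 3 SD, with well images judged a real hit on visual review, cut at about 60% in these data, passing the limit was not always enough; inconclusive means inhibition over the cutoff but images rejected on review; inactive means inhibition not above the cutoff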
A number is an active result; n = inactive; u = inconclusive; x = no result shown.

SMILES	HMGR II inh	HSV augment	Insulin prom up	INS promoter inh
Cc1cccc(NC(=O)C(=O)NCc2ccc3c(c2)OCO3)c1C	10	n	x	n
CCOc1ccc(/C(O)=C2/C(=O)C(=O)N(c3ncccn3)C2c2ccccc2)cc1 (centres undefined)	n	n	n	n
Cn1nc([N+](=O)[O-])nc1Sc1nnnn1-c1ccc(C(=O)O)cc1	17	n	n	x
CCCNC(=O)Nc1ccc(NC(C)=O)cc1	n	n	n	x
O=C(NNC(=O)C1CCCN(c2ncccn2)C1)c1ccncc1 (centres undefined)	n	n	n	x
COCCCN1C(=O)C(=O)/C(=C(/O)c2ccc(OC)cc2)C1c1ccc(O)c(OC)c1 (centres undefined)	12	n	n	n
COc1ccc(C(=O)C2CCCN(C(=O)c3ccoc3C)C2)cc1F (centres undefined)	x	n	n	x
CC1CCCN(C(=O)C2CCN(CC(C)c3ccccc3)CC2)C1 (centres undefined)	15	n	n	n
COc1cc(/C=C(/Sc2nnc(-c3ccc(F)cc3)o2)C(=O)O)ccc1OC(F)F	10	n	n	n
CCOc1ccc(-n2c(SCC(=O)NC(C)CC)nc3n[nH]c(C)c3c2=N)cc1 (centres undefined)	n	n	3	x
Cn1c(OCc2cccnc2)nc2c1c(=O)n(Cc1ccc(Br)cc1)c(=O)n2C	14	n	n	x
COC(=O)c1ccccc1NC(=O)CSc1nnc(COc2cccc(OC)c2)n1C	n	n	n	n
COc1ccc(/C=C(\C#N)C(=O)OCC(=O)Nc2c(C)cccc2C(C)C)cc1	n	n	3.36	n
CCOC(=O)Cn1c(=O)c(-c2cc(Br)ccc2N)nc2ccccc21	x	u	6.8	x
COc1ccc2nc(SCC(=O)Nc3ccccc3)[nH]c2c1	n	n	n	n
Cc1ccc(-c2csc(C(C#N)=C3CCCC3)n2)cc1	n	n	n	75.0
Cc1noc(C)c1C(=O)NC(C)C1CCCO1 (centres undefined)	n	n	n	89
O=C(Nc1ccc(C(=O)O)cc1)/C(=C\c1ccc2c(c1)OCO2)NC(=O)c1ccccc1	n	n	n	80
CC(C)Oc1c(N2CCOCC2)c(=O)c1=O	x	n	n	x
O=C(NC(=S)NCCN1CCOCC1)c1ccc(Cl)cc1Cl	n	n	n	x
Cc1ccccc1C(=O)N[C@H](C(=O)OCC(=O)c1ccc[nH]1)C(C)C	n	n	n	x
NS(=O)(=O)c1cccc(NC(=O)COC(=O)C2CCCCC2)c1	11	n	n	x
O=C(N/N=C/c1ccc[nH]1)c1ccccc1O	10.3	n	n	x
Cc1onc(-c2ccccc2)c1C(=O)Nc1ccc(S(=O)(=O)N2CCCCC2)cc1	n	n	n	x
O=C(Nn1c(-c2ccncc2)nc2ccccc2c1=O)c1ccc(Br)cc1	n	n	n	n
SMILES	HMGR II inh	HSV augment	Insulin prom up	INS promoter inh
CCOC(=O)C1C(=O)C=C(/C=C/c2ccc(N(C)C)cc2)CC1c1ccccc1 (centres undefined)	n	u	9.8	x
O=C(NCCCn1ccnc1)c1cc2c(ccc3ccccc32)o1	n	n	n	n
COc1ccc(C(=O)NCCn2cc(SCC(=O)Nc3cc(C)on3)c3ccccc32)cc1OC	n	n	n	x
CCCCNC(=S)NC(=O)c1ccc(Cl)cc1Cl	n	n	3.1	x
CN(C)CCCN1C(=O)C2CCc3[nH]c4ccccc4c3C2C1=O (centres undefined)	n	n	n	x
O=[N+]([O-])c1ccc(O)c(C(C#Cc2ccccc2)N2CCOCC2)c1 (centres undefined)	x	n	n	x
O=C(O)c1cc(-c2ccco2)nc2ccc(Br)cc12	n	n	n	76.9
N#Cc1cn(Cc2ccncc2)c(=O)[nH]c1=O	n	n	n	x
CCOc1ccccc1C(=O)Nc1nn[nH]n1	n	n	n	x
c1ccc(-c2nnc(SCc3nnc(-c4cccs4)o3)o2)cc1	15.9	n	n	n
CC1CCCN(c2nc3c(c(=O)n(C)c(=O)n3C)n2CCSc2nc3ccccc3s2)C1 (centres undefined)	n	n	3.19	x
O=C(c1ccc2c(Cl)c3c(nc2c1)CCCC3)N1CCC(N2CCCCC2)CC1	11.3	n	n	n
CCOc1cc(/C=N/N=C2/NC(=O)C(CC(=O)O)S2)ccc1OCc1ccccc1Cl (centres undefined)	n	n	n	n
COc1cc(Cn2c(=O)oc3ccc(C)cc32)ccc1OC(C)C	14.2	n	n	n
O=C(/C=C/c1ccc(N2CCCCC2)c([N+](=O)[O-])c1)c1ccc(O)cc1	n	n	n	83
COc1ccc(Sc2nc3ccccc3n3c(C(F)(F)F)nnc23)cc1	n	n	n	n
C/C(CC(=O)NC(C)(C)C)=N\NC(=O)COc1ccc(C)cc1Br	n	n	n	n
CC(NC(=O)/C(C#N)=C1\N=C(NC(=O)c2ccco2)c2ccccc21)c1ccccc1 (centres undefined)	x	n	3.7	x
COc1ccc(NC(=O)Cc2coc3ccc4ccccc4c23)cc1S(=O)(=O)N1CCOCC1	n	n	n	n
O=C(COC(=O)CC12CC3CC(CC(C3)C1)C2)Nc1ncc(Cl)cc1Cl	n	n	n	100.0
CCc1nccn1S(=O)(=O)c1cc(Br)ccc1OC	n	n	n	n
Cc1csc(SCCn2c(N3CCOCC3)nc3c2c(=O)[nH]c(=O)n3C)n1	n	n	n	x
Cc1ccccc1-n1c(SCC(=O)Nc2ccccc2)nc2nc3c(cc2c1=O)CCCC3	13	n	n	n
Cc1occc1C(=O)NC(C)C1CCCO1 (centres undefined)	n	n	x	n
N#Cc1cccnc1N1CCN(C(=O)COCC(=O)O)CC1	x	n	n	x
SMILES	HMGR II inh	HSV augment	Insulin prom up	INS promoter inh
CCNc1nc(NC(C)C)nc(N(n2cnnc2)S(=O)(=O)c2ccc(C)cc2)n1	n	n	n	n
C=CCc1c(C)[nH]c(=O)[nH]c1=O	n	n	n	78
Nc1nn2cc(-c3ccccc3)nc2c2ccccc12	11	n	n	x
CCOc1ccc(NC(=O)C(Cc2ccccc2)N2C(=O)c3cccc4cccc(c34)C2=O)cc1 (centres undefined)	n	n	n	x
CC(=Nc1ccc(C)cc1)c1sc2ccccc2c1O	n	u	n	n
CC(=O)NC(Cc1cccc(F)c1)C(=O)NC1CCN(c2nnnn2-c2ccccc2)CC1 (centres undefined)	n	n	x	n
COC(=O)C1=C(C)NC(=O)/C1=C\c1cc(C)n(-c2ccccc2C)c1C	n	u	n	71
CCOc1ccc(OCCN2CCCCC2)cc1	n	x	n	61.5
CCCCCC(=O)NC(=S)NC1C2CC3CC(C2)CC1C3 (centres undefined)	x	n	n	x
COc1ccc(Nc2cc(Cl)nc(N)n2)cc1	10.9	n	n	n
O=C(COC(=O)CN1C(=O)c2ccccc2C1=O)Nc1ccc(S(=O)(=O)N2CCCC2)cc1	12.1	n	x	n
COC(=O)c1ccccc1NC(=O)CSc1nnc(CNS(=O)(=O)c2ccc(C)cc2)n1C	14	n	n	n
Cc1cccc(NC(=O)CSc2ccc(-c3ccc4c(c3)OCO4)nn2)c1C	17	n	n	x
CCOC(=O)c1nn(-c2ccccc2F)c(C)c1C(C)=O	9.8	n	x	n
O=C(NCc1ccc(F)cc1)C1CCCN(S(=O)(=O)c2cccnc2)C1 (centres undefined)	n	n	3.46	x
